18 molecules from the supplement of paper PMC13380429 can be followed below.

The test system of this assay is Vero E6 infected with SARS-CoV-2. Kind of assay: inhibition of SARS-CoV-2 cytopathic effect; higher = more antiviral protection, active = above 15. To be noted: 48 h.

Each structure is given as a SMILES string. A number with no mark means an inactive call.

`OC[C@H]1O[C@@H](c2ccc(F)c(Cc3cc4ccccc4s3)c2)[C@H](O)[C@@H](O)[C@@H]1O` [ipragliflozin-L-proline]: the “inhibition of SARS-CoV-2 cytopathic effect” value (“inhibition” below) was 0.82% (1 nM); -0.16% (8.33 nM); 0.41% (100 nM); 0.42% (833.33 nM); 0.4% (10000 nM).

Regarding `CCc1cn([C@H]2C[C@H](O)[C@@H](CO)O2)c(=O)[nH]c1=O` [edoxudine], the “inhibition” value (1 nM) was 2.72%; the “inhibition” value (8.33 nM) is 2.12%; the “inhibition” value (100 nM) was 0.77%; the “inhibition” value (833.33 nM) was 1.82%; the “inhibition” value (10000 nM) is -0.51%.

As for `Nc1nc(-c2nn(Cc3ccccc3F)c3ncccc23)ncc1C1CC1`, the “inhibition” value reads like this: (1 nM) 1.54%; (8.33 nM) 2.15%; (100 nM) -0.39%; (833.33 nM) -2.42%; (10000 nM) -5.17%.

For the molecule `CCCC(CCC)C(=O)NCC(N)=O` [valrocemide], the “inhibition” value was 0.41% (1 nM); 1.83% (8.33 nM); 2.6% (100 nM); 0.66% (833.33 nM); 3.56% (10000 nM).

In the case of `O=C(NC1(c2ccccc2)CC1)c1c(CN2CCC(N3CCCCC3)CC2)c(-c2cccc(C(F)(F)F)c2)nc2cc(Br)ccc12`, the “inhibition” value is, setting by setting: (1 nM) 1.74%; (8.33 nM) 3.71%; (100 nM) 1.73%; (833.33 nM) -4.53%; (10000 nM) -13.1%.

On to `COc1ccc(-c2oc3c(CC=C(C)C)c(O[C@@H]4O[C@H](CO)[C@@H](O)[C@H](O)[C@H]4O)cc(O)c3c(=O)c2O[C@@H]2O[C@@H](C)[C@H](O)[C@@H](O)[C@H]2O)cc1` [icariin], for which the “inhibition” value reads like this: (1 nM) 4.38%; (8.33 nM) 3.84%; (100 nM) 1.25%; (833.33 nM) -0.92%; (10000 nM) -4.04%.

Regarding `O=C(O)c1ccc(/C=C2\SC(=S)N(c3cccc(C(F)(F)F)c3)C2=O)cc1`, the “inhibition” value runs as follows: (1 nM) -0.08%; (8.33 nM) -0.83%; (100 nM) -2.17%; (833.33 nM) -1.38%; (10000 nM) -0.46%.

Regarding `C[C@H](N)[C@H](O)c1ccc(O)c(O)c1` [levonordefrin], the “inhibition” value runs as follows: (1 nM) -3.75%; (8.33 nM) 0.14%; (100 nM) -1.88%; (833.33 nM) 1.27%; (10000 nM) -2.48%.

With `COc1ccc(Cn2ccc3ccc(C(=O)NO)cc32)cc1`, the “inhibition” value runs as follows: (1 nM) 0.35%; (8.33 nM) 0.42%; (100 nM) 3.29%; (833.33 nM) 1.7%; (10000 nM) -2.47%.

Regarding `COc1cc2c(N3CCN(C(=O)Nc4ccc(OC(C)C)cc4)CC3)ncnc2cc1OCCCN1CCCCC1` [tandutinib], the “inhibition” value was -3.74% (1 nM); -4.22% (8.33 nM); -2.54% (100 nM); 0.88% (833.33 nM); 0.92% (10000 nM).

With `O=C1OC(OC(=O)c2cccnc2Nc2cccc(C(F)(F)F)c2)c2ccccc21` (stereo not given) [talniflumate], the “inhibition” value (1 nM) was 2.12%; the “inhibition” value (8.33 nM) was -1.23%; the “inhibition” value (100 nM) was -2.09%; the “inhibition” value (833.33 nM) is 0.94%; the “inhibition” value (10000 nM) was 0.53%.

Consider `CC1(C)NC(=O)N(c2ccc([N+](=O)[O-])c(C(F)(F)F)c2)C1=O` [nilutamide], for which the “inhibition” value is, setting by setting: (1 nM) 3.3%; (8.33 nM) 1.17%; (100 nM) 0.03%; (833.33 nM) -2.17%; (10000 nM) 1.01%.

On to `O[C@H]1[C@H](O)[C@@H](O)[C@H](O)[C@@H](O)[C@H]1O` [inositol], for which the “inhibition” value by setting is: (1 nM) -0.68%; (8.33 nM) 0.73%; (100 nM) -1.55%; (833.33 nM) 1.69%; (10000 nM) 2.84%.

Turning to `CCc1nc2c(C)nc(C)cc2n1-c1ccc(CCNC(=O)NS(=O)(=O)c2ccc(C)cc2)cc1` [grapiprant], the “inhibition” value is -1.43% (1 nM); -2.32% (8.33 nM); -2.77% (100 nM); -5.47% (833.33 nM); -1.61% (10000 nM).

Take `CC(C)C(=O)OC[C@H]1O[C@@H](n2ccc(N)nc2=O)[C@](C)(F)[C@@H]1OC(=O)C(C)C` [mericitabine]: the “inhibition” value reads like this: (1 nM) -0.35%; (8.33 nM) -2.22%; (100 nM) 2.05%; (833.33 nM) -0.85%; (10000 nM) 1.88%.

On to `Clc1cc(Cl)c(OCC#CI)cc1Cl` [haloprogin], for which the “inhibition” value (1 nM) is -0.57%; the “inhibition” value (8.33 nM) is -1.3%; the “inhibition” value (100 nM) was -0.9%; the “inhibition” value (833.33 nM) was 4.17%; the “inhibition” value (10000 nM) is 15.9% (active).

As for `Nc1cc(C(F)(F)F)c(-c2nc(N3CCOCC3)nc(N3CCOCC3)n2)cn1`, the “inhibition” value is, setting by setting: (1 nM) -0.85%; (8.33 nM) 5.6%; (100 nM) 1.97%; (833.33 nM) 1.89%; (10000 nM) -3.26%.

In the case of `Cn1nnnc1SCC1=C(C(=O)O)N2C(=O)[C@@H](NC(=O)[C@H](OC=O)c3ccccc3)[C@H]2SC1` [cefamandole-nafate], the “inhibition” value (1 nM) was -1.93%; the “inhibition” value (8.33 nM) was -0.03%; the “inhibition” value (100 nM) was -2.69%; the “inhibition” value (833.33 nM) was -3.24%; the “inhibition” value (10000 nM) was -0.65%.
